Compound activity from PubChem.
Sampled rows, rich in hits. Any-hit rate of the full collection: about 3.4%.
esBAF inh: SWI/SNF esBAF complex inhibition; mouse ES cells, Bmi1-luciferase knock-in reporter, 24 h; 100% = twice the neutral-well signal; reporter increase, % at 12.5 µM; actives 2% (n = 350,000); AID 602393; in the data active means activation above about 40%; inconclusive means no clear call, values can overlap the other calls;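 further: 0% = median of the plate's neutral control wells and 100% = double that signal; a rise in the Bmi1 reporter signal indicates esBAF inhibition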
miR122 inh: inhibitors of miR-122 in Huh7 cells; Huh7 miR-122 Renilla luciferase sensor, 48 h; neutral wells = 0, positive control = 100; activation (reporter increase), % at 12.5 µM; actives 0.3% (n = 340,000);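 active means mean replicate activation score at least 90 and every replicate individually at or above 90; inconclusive means only one of the two criteria met; inactive means neither criterion met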;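 further: higher luciferase means less miR-122 activity so hits act as miR-122 inhibitors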
MITF act: MITF TRPM1 promoter activation in melanoma cells; SK-MEL-5 TRPM1-promoter luciferase, 24 h; % of positive control, neutral wells = 0; activation, % at 12.5 µM; actives 0.75% (n = 300,000);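 active means mean activation of at least 80% with every replicate also reaching 80%; inconclusive means mean reaches 80% but some replicate falls short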;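 further: 0% = neutral control wells and 100% = parthenolide positive control wells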
Wnt bcat act: Wnt/beta-catenin pathway activation; Wnt/beta-catenin reporter cell assay, activator, plate reader; activation, % at 9.35 µM; actives 1.2% (n = 300,000); in the data active means activation above about 30%, passing the limit was not always enough; inconclusive means no clear call, values can overlap the other calls;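 further: 0% = neutral control wells and 100% = positive control wells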
Env fusion inh: blocks HIV Env-driven cell-cell fusion; actives 1.1% (n = 360,000); AID 651610; HeLa-JRFL Env/CEM21 cell fusion, luciferase; inhibition, % at 12.3 µM;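 active means mean replicate inhibition score of at least 50 and every replicate individually at or above 50; inconclusive means only one of the two criteria met; inactive means mean below 50 and not all replicates reaching 50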;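 further: 0% = plate neutral controls and 100% = maraviroc near 300 nM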
Active calls of the source: *; i = inactive; ? = inconclusive; . = no result shown; ! = repeats disagree; [ ] = remark or other dose.

SMILES	esBAF inh	miR122 inh	MITF act	Wnt bcat act	Env fusion inh
Cc1nc2ccc(S(=O)(=O)Nc3cc(-c4nc5cccnc5s4)ccc3C)cc2s1	61*	23	.	18	.
O=C(NCc1ccncn1)[C@@H]1[C@@H](CO)[C@@H]2Cn3c(cccc3=O)[C@H]1N2CC1CC1	-2	.	.	.	-1[16.7 µM]
CCCC(=O)N1CCN(c2nc3ccccc3s2)CC1	-4	-3	96*	0	-18
COc1ccccc1-c1noc(-c2ccco2)n1	21	1	90*	-2	.
CSc1nc2ccc(NC(=O)C3CCCO3)cc2s1 (centres undefined)	14	21	?	49*	-51
CC(/C=N/NC(=O)c1ccncc1)=C\c1ccccc1	13	0	22	6	.
CCc1ccccc1NC(=O)c1cnc2scc(C)n2c1=O	56*	-2	.	1	-44
C[C@H]1CN([C@@H](C)CO)C(=O)c2cc(NC(=O)Nc3cccc4ccccc34)ccc2O[C@H]1CN(C)S(=O)(=O)c1ccccc1	-2	-8[16.7 µM]	.	.	17[16.7 µM]
O=C(c1ccco1)n1nc(-c2ccccc2)nc1SCc1ccccc1	47*	-2	58	41*	-66
CN1C(=O)c2cc(NC(=O)Cc3ccccc3)ccc2OC[C@H]2O[C@@H](CC(=O)O)CC[C@H]21	0	-17[16.7 µM]	.	.	-4[16.7 µM]
Cc1cc(NC(=O)c2ccco2)sc1C	29	-1	104*	62*	-67
O=C(Cc1ccccc1)NCC1COc2ccccc2O1 (centres undefined)	.	.	0	1	.
CC(=O)N1N=C(c2ccc(Cl)cc2)CC1c1ccc([N+](=O)[O-])cc1 (centres undefined)	1	.	.	0	-5
CCC(C)NC(=O)c1cc2cc3ccc(OC)cc3nc2o1 (centres undefined)	55*	-7	89*	14	-48
Cc1ccc(S(=O)(=O)N(C)C[C@H]2Oc3ccc(NC(=O)CCC(F)(F)F)cc3CC(=O)N([C@@H](C)CO)C[C@@H]2C)cc1	0	1[16.7 µM]	.	.	.
CCOc1ccc(CNC(=O)Nc2ccccc2)cc1	47*	-9	65	11	-16
CN1CCN(C(=O)c2cccc(-c3ccc4nccn4c3)c2)CC1	-6	-5	.	2	32
CC1(C)Cc2c(cnn2-c2ccc(F)cc2)C(NC(=O)C2=NNC(=O)CC2)C1 (centres undefined)	52*	-8	31	-1	-16
O=C(Cc1ccc(Cl)cc1)Nc1cccnc1	-2	0	.	1	5
S=C(Nc1ccccc1Cl)N1CCC(c2ccccc2)C1 (centres undefined)	.	.	39	16	-28
CCNC(=O)COc1ccc(-c2ccccc2)cc1	19	-3	.	40*	-34
O=c1c2ccccc2nnn1CSc1nnc2ccccn12	47*	-4	.	53*	-50
CSC1=C(C#N)C(c2ccc3c(c2)OCO3)C2=C(CCCC2=O)N1 (centres undefined)	2	-3	13	-5	30
S=C(Nc1ccc(Cl)c(Cl)c1)NC1CCCCC1	37	159*	28	7	.
Cc1ccc2oc(C(=O)N(C)Cc3ccon3)c(C)c2c1	52*	-4	112*	44*	-61
SMILES	esBAF inh	miR122 inh	MITF act	Wnt bcat act	Env fusion inh
CCN(CC)S(=O)(=O)c1ccc(N2CCOCC2)c(NS(=O)(=O)c2cccs2)c1	-4	.	2	-1	.
Cc1cc(Cl)ccc1NC(=O)c1ccc2c(c1)OCO2	77*	.	.	11	-64
O=C(C[C@@H]1C[C@H]2c3cc(NC(=O)CC4CC4)ccc3O[C@H]2[C@H](CO)O1)NCC(F)(F)F	-4	3[16.7 µM]	.	.	-9[16.7 µM]
COc1ccc([Si](C)(C)[C@@H]2[C@@H](CCO)O[C@]3(C(=O)N4c5c(cc(OC)cc53)C(C)=CC4(C)C)[C@H]2C)cc1	.	.	.	.	90*[16.7 µM]
CSc1ccccc1OCc1cc(C(=O)NCCc2nc(C)cc(C)n2)no1	34	.	52	13	-12
C[C@@H]1CN([C@@H](C)CO)C(=O)c2cc(NC(=O)NC3CCCCC3)ccc2O[C@@H](C)CCCCO[C@H]1CN(C)CC1CCCCC1	-1	14[16.7 µM]	.	.	7[16.7 µM]
CCN1C(=O)/C(=C/c2ccc(N3CCCC3)cc2)NC1=S	49*	-9	49	16	.
CCn1c(SCC(=O)NCCc2ccc(OC)c(OC)c2)nc2c([nH]c3ccccc32)c1=O	3	1	.	-1	70*
COc1cccc(/C=N/NC(=O)CCCC(=O)Nc2ccc(Br)cc2)c1	.	-1	4	-2	3
CCN(C(=O)c1ccco1)c1nc(-c2ccc(OC)cc2)cs1	81*	-2	.	21	-64
COC(=O)C1=C(C)NC(C)=C(C(=O)OC)C1C(=O)OCC(=O)NC1CCCCC1C (centres undefined)	4	-1	.	-2	68*
COc1cccc(NC(=O)c2ccc(NC(=O)C(C)(C)C)cc2)c1	66*	-3	72	13	-31
O=C(COC(=O)C1CC2CCCC(C1)C2=O)Nc1ccc(F)c(Cl)c1 (centres undefined)	3	6	-1	-1	.
O=C(Nc1ccc(F)cc1)NC1CCN(Cc2nnnn2Cc2ccco2)CC1	11	-7	-8	-1	61*
Nc1nc(-c2ccc(Cl)cc2)nnc1-c1ccc(Br)cc1	52*	-4	77	51*	-93
C[C@H](CO)N1C[C@H](C)[C@H](CN(C)C(=O)c2ccc(F)cc2)Oc2ncc(C#C[C@@H](C)O)cc2C1=O	2	.	.	.	-5[16.7 µM]
CNC[C@@H]1OCCCC[C@@H](C)Oc2ccc(N)cc2C(=O)N([C@@H](C)CO)C[C@H]1C	-5	0[16.7 µM]	.	.	-16[16.7 µM]
Cc1ccc(-c2csc(C(O)c3ccccc3)n2)cc1C (centres undefined)	53*	1	.	2	-8
CCCNC(=O)Nc1ccc2c(c1)C(=O)N(C)C[C@H](OC)[C@H](C)CN(Cc1ccccc1)[C@H](C)CO2	0	6[16.7 µM]	.	.	.
CO[C@@H]1CN(C)C(=O)c2ccc(NC(=O)Nc3ccccc3F)cc2OC[C@H](C)NC[C@@H]1C	4	2[16.7 µM]	.	.	2[16.7 µM]
C[C@H]1CN([C@@H](C)CO)C(=O)c2cc(N(C)C)ccc2O[C@H]1CN(C)S(C)(=O)=O	-9	2[16.7 µM]	.	.	5[16.7 µM]
O=C(NCC[C@H]1CC[C@H](NC(=O)C2CCC2)[C@@H](CO)O1)c1cc(Cl)cc(Cl)c1	0	.	.	.	-13[16.7 µM]
COc1ccc(C(=O)C(C)N(C(=O)c2ccc(Cl)cc2Cl)N2C(=O)C3C4C=CC(C4)C3C2=O)cc1 (centres undefined)	-5	2	-4	.	123*
CCN(c1ccc(OC)cc1)S(=O)(=O)c1cc(-c2cc(C)no2)ccc1C(C)C	-3	1	-16	-4	25
O=C(N/N=C\c1cn(-c2ccccc2)nc1-c1ccccc1)c1ccc2c(c1)OCO2	44*	-1	42	-2	.
COc1ccccc1CN1CC[C@H]2[C@H](CO)Nc3ccc(-c4ccc(C(=O)N(C)C)cc4)cc3[C@H]21	0	-21[16.7 µM]	.	.	.
C[C@@H]1CN([C@H](C)CO)C(=O)c2ccccc2-c2ccccc2CO[C@@H]1CN(C)C(=O)Nc1cccc(C(F)(F)F)c1	2	.	.	.	-1[16.7 µM]
Cc1cccc(NC(=O)c2ccco2)c1C	0	.	.	2	9
